An excerpt weighted towards active compounds, which were near 2.3% of everything screened.
CHRM1 antagonist = blocks human M1 muscarinic receptor | P11229 | CHO-K1 hM1, Fluo-8 calcium fluorescence, ACh EC80 antagonist | inhibition, % at 3 µM | 360,000 tested, 1.3% active;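 active = percent inhibition above its own plate's cutoff, namely the mean of that plate's compound wells plus 3 SD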;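 also: peak over basal fluorescence ratio during 140 s after agonist addition; 0% = ACh EC80 plus DMSO and 100% = DMSO alone without agonist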
Target sequence (P11229 whole entry, looked up): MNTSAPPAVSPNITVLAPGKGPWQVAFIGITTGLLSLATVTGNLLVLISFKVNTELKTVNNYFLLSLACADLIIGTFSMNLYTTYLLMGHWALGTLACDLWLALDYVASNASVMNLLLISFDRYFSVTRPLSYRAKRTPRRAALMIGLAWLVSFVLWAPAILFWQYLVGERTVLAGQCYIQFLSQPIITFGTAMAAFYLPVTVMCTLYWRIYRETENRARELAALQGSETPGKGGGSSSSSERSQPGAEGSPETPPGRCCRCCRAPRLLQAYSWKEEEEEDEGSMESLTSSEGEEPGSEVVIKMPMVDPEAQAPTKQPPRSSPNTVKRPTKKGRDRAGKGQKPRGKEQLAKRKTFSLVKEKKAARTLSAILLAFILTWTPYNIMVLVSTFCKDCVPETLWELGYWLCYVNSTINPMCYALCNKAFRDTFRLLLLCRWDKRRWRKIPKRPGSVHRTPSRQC
M1 PAM parental = M1 PAM counterscreen hit in parental CHO-K1 cells; ATP EC20, Fluo-8 calcium fluorescence; 0% at ATP EC20, 100% at ATP max; activation, % at 3 µM; 360,000 tested, 0.02% active; AID 602247;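 active = activation above the run cutoff, the mean activation of all test compounds plus 3 SD, cut at about 40% in these data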;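 also: peak over basal fluorescence ratio in a 140 s read after ATP addition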
CHO-K1 Ca antag = counter-screen for M1 antagonists: effect in parental CHO-K1 cells. ATP-induced calcium, Fluo-8 fluorescence. inhibition, % at 3 µM. 360,000 tested, 0.6% active. AID 602250;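 active = inhibition above a per-plate cutoff, the plate's mean sample inhibition plus 3 SD, cut at about 24% in these data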;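 also: 0% = DMSO plus EC80 ATP and 100% = DMSO alone without ATP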
M1 ag parental = counter-screen for M1 agonists: effect in parental CHO-K1 cells. activation, % at 3 µM. 360,000 tested, 0.48% active. Fluo-8 calcium fluorescence; scaled to maximal ATP response, vehicle zero; in the data active = activation above about 15%;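 also: untransfected CHO-K1 host cells lacking M1 receptor as counterscreen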
CHRM1 PAM = positive allosteric modulators of human M1 muscarinic receptor. P11229. CHO-K1 hM1, Fluo-8 calcium fluorescence, ACh EC20; 0% = ACh EC20, 100% = maximal ACh. activation, % at 3 µM. 360,000 tested, 0.088% active; in the data active = activation above about 19%, passing the limit was not always enough
M1 ag = agonists of human M1 muscarinic receptor | P11229 | CHO-K1 hM1, Fluo-8 calcium fluorescence, agonist mode; 0% DMSO, 100% acetylcholine EC100 | AID 588814 | 360,000 tested, 0.33% active | activation, % at 3 µM;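 active = activation above the run's mean compound activation plus 3 SD, cut at about 16% in these data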;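 also: peak over basal fluorescence ratio within a 140 s kinetic read after compound addition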
Active calls of the source: *; x = not tested or not shown; ! = not active in a repeat.

SMILES	CHRM1 antagonist	M1 PAM parental	CHO-K1 Ca antag	M1 ag parental	CHRM1 PAM	M1 ag
O=C(O)C1CC=CCC1C(=O)Nc1ccccc1 (stereo not given)	-5	-6	25*	0	9	-2
CCOC(=O)N1CCN(c2c(-c3ccc(C(C)C)cc3)c(=O)c2=O)CC1	6	-7	26*	-1	5	-1
O=C(N[C@@H](Cc1ccccc1)C(=O)N1CCC2(CC1)NCCc1[nH]cnc12)c1cccc(Br)c1	39*	-17	-2	0	-18	-5
CC(=O)N1c2ccccc2Sc2ccc3ccccc3c21	-7	21	-6	1	2	-7
CCC(=O)c1ccccc1OCCCN1CCC(Cc2ccccc2)CC1	92*	-15	5	9	-27	-3
COc1cc(CN2CCN(CC3CC3)CC2CCO)cc(OC)c1 (stereo not given)	-5	5	1	1	-2	-8
Cc1ccccc1-c1cc(C(=O)Nc2sc(C(=O)OC(C)C)c(C)c2C#N)c2ccccc2n1	31*	-4	35*	5	-16	1
O=C(CNC1CCCC1)Nc1ccc(S(=O)(=O)N2CCCCC2)cc1	-3	10	-6	2	0	-10
C/C=C/c1ccc(OCC(=O)Nc2ccncc2)c(OC)c1	14	-1	17	15*	-9	-1
CCOC(=O)c1ccc(S(=O)(=O)Nc2ccccc2-c2nnn(CC)n2)cc1	47*	-13	-3	14	-32	-6
CCCCOc1ccc(C2=CSC3=NCCN23)cc1[N+](=O)[O-]	59*	7	1	0	-28	-9
C=CCC1CCC/C(=N\NS(=O)(=O)c2ccc(C)cc2)C1 (stereo not given)	-12	-10	6	0	17	2
C[C@@H]1CN([C@H](C)CO)C(=O)CCCn2cc(nn2)CO[C@H]1CN(C)C(=O)Nc1ccnc(N2CCOCC2)c1	3	-5	0	0	-5	-8
COc1ccc(C(Cl)=C(C=O)c2ccc(OC)c(OC)c2)cc1OC	-1	13	-2	0	20	18*
O=C(COc1ccc([N+](=O)[O-])cc1)Nc1ccc2c(c1)CCC2	5	9	-18	1	-8	-7
c1ccc(CCNc2nc(-c3ccncc3)nc3ccccc23)cc1	35*	6	-5	5	-14	-4
COc1ccc(C(=O)c2cn(-c3cccc(Br)c3)nc2C(C)=O)cc1	-6	17	-8	1	9	-1
O=C(O)c1ccc(NC(=S)NC(=O)c2cccc(COc3ccccc3)c2)cc1	4	19	-11	0	5	-4
Cc1ccccc1OCCN1CCC(Cc2ccccc2)CC1	9	29	-19	4	-11	-3
O=C(Nc1cccc(S(=O)(=O)N2CCCCC2)c1)C1CC1	1	6	-3	3	7	-3
FC(F)(F)c1cccc(N2CCN(C(=S)NC3CCCC3)CC2)c1	33*	3	2	3	-12	-3
OC1CCC(Nc2ccn3nc(-c4cccc(Cl)c4)cc3n2)CC1 (stereo not given)	-3	15	-7	3	0	-1
CC(=O)Nc1nc(=S)n(-c2ccccc2)[nH]1	5	8	-3	0	-2	-4
O=C(CNCc1ccc(Cl)cc1)Nc1ccc2c(c1)OCCO2	-4	21	-10	22*	7	-5
CCC(c1nnnn1-c1ccc2c(c1)OCCO2)N1CCN(C/C=C/c2ccccc2)CC1 (stereo not given)	20	7	-2	6	-17	-3
SMILES	CHRM1 antagonist	M1 PAM parental	CHO-K1 Ca antag	M1 ag parental	CHRM1 PAM	M1 ag
CC(=O)NN1C(=O)/C(=C/c2ccc(Br)o2)SC1=S	-3	9	-9	1	21*	-3
CN(CC1CCCN(CCc2ccc(Cl)cc2)C1)C(=O)c1ccco1 (stereo not given)	35*	15	-11	-1	-16	-6
Brc1ccc(-c2cnc3n2CCCC3)cc1	9	5	0	1	-18	-5
O=C1N(Cc2cccc(Cl)c2)C[C@@H]2C[C@@H](c3ccsc3)N3CCC[C@@]123	34*	-6	11	-1	-30	-12
CCCCNC(=O)C1(C)CCCCN1C(=O)c1cc(C#N)cs1 (stereo not given)	-4	-9	-5	1	-1	-3
CCCn1ncc(CN2CCCC(C(=O)c3cccc(OC(C)C)c3)C2)c1C (stereo not given)	99*	25	-12	2	-25	-7
CSC1=NC(C(Cl)(Cl)Cl)N=C(c2ccccc2)N1 (stereo not given)	-14	4	-7	1	9	-5
C[C@@H]1CN([C@@H](C)CO)C(=O)c2cc(Br)cnc2O[C@H]1CN(C)C(=O)CCN1CCCCC1	9	-11	7	0	-10	-11
CC1SC(c2ccccc2)N(CC(O)c2ccc([N+](=O)[O-])cc2)C1=O (stereo not given)	-5	-13	25*	0	3	-7
COc1ccccc1N1CCN(C(=O)c2cc(S(=O)(=O)N3CCCCC3)ccc2C)CC1	16	15	-15	5	-13	-1
O=[N+]([O-])c1ccccc1/C=C/CN1CCCCC1CO (stereo not given)	9	15	-10	1	-12	-7
COc1ccc([C@H]2C(C#N)=C([S-])N[C@](C)(O)[C@@H]2[n+]2ccccc2)cc1	74*	6	3	1	-25	-9
CC(C)Oc1cccc(C(=O)C2CCCN(Cc3cccn3-c3ccccn3)C2)c1 (stereo not given)	41*	7	-3	6	-23	-4
c1ccc(CC[C@@H]2CC[C@@H](CCc3ccccc3)N2)cc1	32*	18	-12	4	-27	-14
Cc1ccc(-c2nn(C)c(=O)c3ccccc23)cc1CNC(=O)NC1CCCCC1	1	5	5	6	2	-2
COc1cccc(CN(C)C(=O)c2cc(COc3c(F)cccc3F)on2)c1	-16	-4	-5	1	12	-4
Cc1cccc(OC2(c3ccccc3)OC(=O)c3ccccc32)c1C (stereo not given)	36*	-7	-12	0	-19	-10
CC(OC(=O)c1ccc(Cl)nc1)C(=O)Nc1ccc(S(=O)(=O)N2CCCC2)cc1 (stereo not given)	36*	-8	-3	1	-25	-7
CCOCCCNC(=O)CCc1nnc2ccc(N3CCCCC3)nn12	-2	4	-18	1	1	-6
CC(C)n1c(NCc2ccccc2O)nc2ccccc21	-8	17	1	23*	9	-4

Screening results as filed in PubChem BioAssay.
